# Experimental data from PubChem BioAssay (NCI).
# Where “and” joins values, the source holds several entries; their conditions need not be identical. Equal entries are not always repeated. This is part of a sample that, as a whole, favours compounds with a hit. Of some 79,000 tested, about 15% had one in any assay. Where a structure was tested more than once in an assay, its records may differ in their call. Calls of active or inactive are those of the source. No stated cut-off is given here; in the data, active means growth inhibition above about 70%; inactive means the rest.
# Columns and labels:
# [1] = NCI Yeast Anticancer Drug Screen. Data for the rad50 strain (AID 155);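 further: 0% = growth of vehicle-only cultures of the same strain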; conditions: S. cerevisiae rad50 strain growth inhibition, stronger effect = higher value
# Outline: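 Inhibition values express reduced yeast growth in compound-treated cultures relative to vehicle-treated controls.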
# [2] = NCI Yeast Anticancer Drug Screen. Data for the mec2-1 strain (AID 157); conditions: S. cerevisiae mec2-1 strain, stronger effect = higher value
# Outline: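 Growth inhibition is read against vehicle-treated controls after compound exposure of the mec2-1 yeast strain, which is defective in DNA damage repair or cell cycle control.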
# [3] = NCI Yeast Anticancer Drug Screen. Data for the sgs1 mgt1 strain (AID 161);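 further: 0% = growth of cultures given vehicle only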; conditions: S. cerevisiae sgs1 mgt1 strain, stronger effect = higher value
# Outline: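 Growth of a repair-deficient yeast mutant was monitored after compound treatment and expressed as inhibition relative to vehicle-treated cultures.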
# [4] = NCI Yeast Anticancer Drug Screen. Data for the cln2 rad14 strain (AID 165);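 further: 0% = growth equal to vehicle treated cultures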; conditions: S. cerevisiae cln2 rad14 strain, stronger effect = higher value
# Outline: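 Growth inhibition, relative to vehicle-treated controls, is the read-out. The test organism is a yeast strain with defined genetic alterations, cln2 rad14.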
# [5] = NCI Yeast Anticancer Drug Screen. Data for the bub3 strain (AID 167); conditions: S. cerevisiae bub3 mutant strain, stronger effect = higher value
# Outline: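 Steps: expose the mutant yeast strain to compound; grow alongside vehicle-treated cultures; measure growth; express inhibition against the vehicle cultures.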
# [6] = NCI Yeast Anticancer Drug Screen. Data for the mlh1 rad18 strain (AID 175); conditions: S. cerevisiae mlh1 rad18 strain growth inhibition, stronger effect = higher value
# Outline: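 Cells of a genetically altered yeast strain, deficient in DNA damage repair, were treated with compound. Their growth was then compared with that of vehicle-treated cultures to give inhibition.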
# [7] = at 5.0 µM (retest, dose inferred, filed as 0.5)
# [8] = at 50.0 µM (retest, dose inferred, filed as 5.0)
Compound,"growth inhibition [1, 7]","growth inhibition [1, 8]",growth inhibition ([1]; at 50.0 µM),"growth inhibition [2, 7]","growth inhibition [2, 8]",growth inhibition ([2]; at 50.0 µM),"growth inhibition [3, 7]","growth inhibition [3, 8]",growth inhibition ([3]; at 50.0 µM),"growth inhibition [4, 7]","growth inhibition [4, 8]",growth inhibition ([4]; at 50.0 µM),"growth inhibition [5, 7]","growth inhibition [5, 8]",growth inhibition ([5]; at 50.0 µM),"growth inhibition [6, 7]","growth inhibition [6, 8]",growth inhibition ([6]; at 50.0 µM)
CC(=O)[O-].CC(=O)[O-].O=C(N/N=C/c1cc(Cl)cc(Cl)c1[OH2+])c1ccncc1.[Mn+2],24% (inactive),96% (active),97.8% (active),40% (inactive),98% (active),97.2% (active),40% (inactive),92% (active),98% (active),1% (inactive),95% (active),97% (active),11% (inactive),96% (active),97.5% (active),3% (inactive),95% (active),98.2% (active)
CS/C([S-])=N/N=C/c1ccccn1.[Cl][Pt+],1% (inactive),58% (inactive),82.2% (active),3% (inactive),80% (active),38% (inactive),20% (inactive),96% (active),89.6% (active),-3% (inactive),29% (inactive),9.15% (inactive),-4% (inactive),77% (active),19.6% (inactive),33% (inactive),93% (active),64.2% (inactive)
CCC[CH2][Pb]([CH2]CCC)([O]C(C)=O)[O]C(C)=O,99% (active),99% (active),90% (active),63% (inactive),99% (active),93.1% (active),99% (active),94% (active),94% (active),92% (active),98% (active),92.3% (active),99% (active),98% (active),92.2% (active),100% (active),99% (active),91.5% (active)
CCC[CH2][Sn]([Cl])([CH2]C)[O][Sn]([Cl])([CH2]C)[CH2]CCC (centres undefined),88% (active),98% (active),83.5% (active),96% (active),99% (active),88.2% (active),81% (active),97% (active),89.6% (active),84% (active),97% (active),91.2% (active),84% (active),97% (active),89.2% (active),95% (active),98% (active),90.2% (active)
N#CC(C#N)=Cc1cc(Cl)ccc1O,11% (inactive),79% (active),56% (inactive) and 4.55% (inactive),-14% (inactive),44% (inactive),45.5% (inactive) and 17.9% (inactive),2% (inactive),58% (inactive),46% (inactive) and 65.7% (inactive),4% (inactive),30% (inactive),40.7% (inactive) and -4.9% (inactive),31% (inactive),64% (inactive),20.7% (inactive) and 2.2% (inactive),8% (inactive),71% (active),65.8% (inactive) and 39.8% (inactive)
O=[N+]([O-])c1ccc(SC2CCCCCCC2Cl)c([N+](=O)[O-])c1 (centres undefined),6% (inactive),22% (inactive),22.1% (inactive),8% (inactive),41% (inactive),4.3% (inactive),10% (inactive),76% (active),30.1% (inactive),-1% (inactive),29% (inactive),14.8% (inactive),15% (inactive),85% (active),20.5% (inactive),7% (inactive),53% (inactive),72.8% (active)
COC(=O)C1=C(O)C(C(=O)OC)[C@]2(O)[C@@H](C(=O)OC)[C@H]1C[C@@H](c1ccccc1)[C@@H]2C(=O)OC (some centres undefined),4% (inactive),98% (active),97.7% (active),3% (inactive),97% (active),98.3% (active),10% (inactive),97% (active),98.3% (active),11% (inactive),92% (active),84.3% (active),3% (inactive),97% (active),98.2% (active),10% (inactive),98% (active),98.6% (active)
O=[N+]([O-])c1cc([N+](=O)[O-])c2cccnc2c1O,-4% (inactive),3% (inactive),98.6% (active),-10% (inactive),-10% (inactive),98.3% (active),-3% (inactive),11% (inactive),97.5% (active),2% (inactive),-2% (inactive),94.3% (active),-7% (inactive),-11% (inactive),98% (active),-4% (inactive),-7% (inactive),96.8% (active)
[Cl][Sn]([c]1ccccc1)[c]1ccccc1,41% (inactive),93% (active),80.8% (active),30% (inactive),96% (active),85.8% (active),56% (inactive),99% (active),89% (active),34% (inactive),97% (active),54.2% (inactive),57% (inactive),98% (active),87.8% (active),30% (inactive),90% (active),83.5% (active)
CC1=C(CO)C(=O)OC(C(C)C2CCC3C4CC5OC56C(O)C(N5CC5)=CC(=O)C6(C)C4CCC23C)C1 (centres undefined),-7% (inactive),43% (inactive),76.8% (active),3% (inactive),49% (inactive),75.5% (active),-2% (inactive),42% (inactive),70.2% (active),23% (inactive),57% (inactive),28.9% (inactive),13% (inactive),77% (active),75.2% (active),-1% (inactive),78% (active),69.8% (inactive)
CC1CN1C1=C(F)C(=O)C(N2CC2C)=C(F)C1=O (centres undefined),98% (active),99% (active),90.8% (active),100% (active),99% (active),94% (active),99% (active),99% (active),91% (active),99% (active),99% (active),91% (active),99% (active),99% (active),92.5% (active),99% (active),99% (active),91.5% (active)
CC(C)C1=CC23CCC4C(C)(C(=O)O)CCCC4(C)C2CC1OO3 (centres undefined),37% (inactive),91% (active),98.2% (active) and 98.8% (active),10% (inactive),94% (active),93.1% (active) and 98.8% (active),17% (inactive),84% (active),98.2% (active) and 98.9% (active),1% (inactive),78% (active),97% (active) and 90.4% (active),-3% (inactive),80% (active),98% (active) and 99.5% (active),27% (inactive),89% (active),98.5% (active) and 95.2% (active)
CCC/C=[CH]/[Hg][Cl],99% (active),99% (active),99.2% (active),100% (active),100% (active),99.5% (active),100% (active),99% (active),99.5% (active),97% (active),99% (active),99.3% (active),99% (active),99% (active),99.4% (active),100% (active),99% (active),99.4% (active)
O=C1C=CC(=O)c2c(O)ccc(O)c21,99% (active) and 16% (inactive),17% (inactive) and 93% (active),89.1% (active) and 64% (inactive),99% (active) and -14% (inactive),14% (inactive) and 95% (active),91.5% (active) and 68.8% (inactive),97% (active) and -5% (inactive),19% (inactive) and 95% (active),91% (active) and 80.3% (active),98% (active) and 20% (inactive),16% (inactive) and 93% (active),88.8% (active) and 77.7% (active),99% (active) and 11% (inactive),80% (active) and 93% (active),89.6% (active) and 79.1% (active),99% (active) and -4% (inactive),21% (inactive) and 92% (active),88.4% (active)
O=[N+]([O-])c1ccc(C=Cc2ccc(C(F)(F)F)cc2)cc1.[C-]#[O+].[C-]#[O+].[C-]#[O+].[Cr],2% (inactive),67% (inactive),29% (inactive),0% (inactive),51% (inactive),55.8% (inactive),17% (inactive),60% (inactive),72.5% (active),-22% (inactive),60% (inactive),26.6% (inactive),0% (inactive),75% (active),73.2% (active),12% (inactive),72% (active),73.9% (active)
C=CCCCCCCCCC(=O)O (tested in a mixture with another compound),-3% (inactive),12% (inactive),23.1% (inactive),-3% (inactive),8% (inactive),63.3% (inactive),-9% (inactive),27% (inactive),53% (inactive),6% (inactive),72% (active),96.8% (active),-7% (inactive),7% (inactive),40.4% (inactive),-7% (inactive),48% (inactive),83% (active)
CCOP(=O)(O)C(Nc1ccc(N=Nc2ccccc2)cc1)c1cccc(C(Nc2ccc(N=Nc3ccccc3)cc2)P(=O)(O)OCC)c1 (centres undefined),10% (inactive),29% (inactive),49.4% (inactive),0% (inactive),46% (inactive),47.6% (inactive),5% (inactive),8% (inactive),46.3% (inactive),6% (inactive),27% (inactive),44% (inactive),4% (inactive),35% (inactive),42.5% (inactive),7% (inactive),42% (inactive),47.9% (inactive)
C[As](C)SCC1OC2OC(C)(C)OC2C2OC(C)(C)OC12 (centres undefined),28% (inactive),97% (active),91.5% (active),21% (inactive),99% (active),92.2% (active),45% (inactive),83% (active),92.5% (active),48% (inactive),73% (active),90.1% (active),44% (inactive),99% (active),91.5% (active),24% (inactive),96% (active),90.2% (active)
